Screening results: PubChem BioAssay, The Scripps Research Institute Molecular Screening Center
TEAD-YAP inh – TEAD-YAP interaction inhibition | 640,000 compounds, 1.4% hits | inhibition, % at 9.12 µM | HEK-TIYL cells, TEAD-Gal4/YAP UAS-luciferase luminescence; in the data active = inhibition above about 32%
GPR151 activ – activates the human receptor GPR151; Q8TDV0; PathHunter beta-arrestin GPR151 cells, luminescence; activation, % at 11.2 µM; 650,000 compounds, 1% hits; AID 1508602; in the data active = activation above about 4.9%
FBW7 act – human FBW7 E3 ligase activation, primary screen; Q969H0; AlphaScreen FBW7–phospho-cyclin E peptide binding, activator screen; normalized activity (activation), % at 26.1 µM; 650,000 compounds, 0.13% hits; AID 1259310; in the data active = normalized activity above about 1.9%;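 also: purified mutant Fbw7 with reduced substrate affinity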
MITF inh – human MITF inhibition, primary screen. O75030. AlphaScreen MITF homodimerization, bead proximity signal. inhibition, % at 2.6 µM. 650,000 compounds, 0.91% hits; in the data active = inhibition above about 50%
Target sequence (O75030 whole entry, looked up): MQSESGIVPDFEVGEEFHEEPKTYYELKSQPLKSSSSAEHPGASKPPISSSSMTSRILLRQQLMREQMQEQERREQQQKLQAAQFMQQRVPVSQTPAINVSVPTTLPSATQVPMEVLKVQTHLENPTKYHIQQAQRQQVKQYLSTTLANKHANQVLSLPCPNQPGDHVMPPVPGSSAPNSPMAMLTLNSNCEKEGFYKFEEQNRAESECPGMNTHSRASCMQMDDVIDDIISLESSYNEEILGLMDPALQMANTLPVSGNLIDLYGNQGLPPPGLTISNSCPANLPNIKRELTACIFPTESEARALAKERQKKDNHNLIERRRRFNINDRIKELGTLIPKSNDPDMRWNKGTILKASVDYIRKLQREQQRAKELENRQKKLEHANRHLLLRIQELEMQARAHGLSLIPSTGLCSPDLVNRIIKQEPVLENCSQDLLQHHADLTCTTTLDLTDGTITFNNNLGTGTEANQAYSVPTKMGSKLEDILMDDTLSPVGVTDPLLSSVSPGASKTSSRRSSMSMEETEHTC
GPR151 confirm – human GPR151 activation, confirmation screen. shares compounds with GPR151 activ. GPR151 PathHunter beta-arrestin cells, luminescence, 90 min; % of EA-reagent control over plate median. activation, % at 11.2 µM. 6,700 tested, under 10 active;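 active = mean percent activation across replicates above the confirmation screen cutoff of 4.91%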
GPR119 counter – GPR119 activation, counter-screen for GPR151 activators. shares compounds with GPR151 activ. GPR119 PathHunter beta-arrestin cells, luminescence, 90 min; 0 = compound-well median, 100 = enzyme-acceptor control. activation, % at 11.2 µM. 6,700 compounds, 0.3% hits. AID 1508611;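 active = mean percent activation in the counterscreen above 29.09%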;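 also: counterscreen on off-target GPR119 to flag nonselective hits from the GPR151 activator screen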
Of the large screens only hits and unclear results are named; the others gave an inactive call (follow-up assays come after a bar, where shown). An excerpt weighted towards active compounds, which were near 3.5% of everything screened.

CCC(=O)NCCc1c[nH]c2ccc(OC)cc12	none
Fc1ccc(-c2cnc3ccc(NCc4cccs4)nn23)cc1	none
O=C(c1cccs1)N1CCSC1=S	none
Nc1c(Cl)cc(Cl)cc1C(=O)OCC(=O)N1CCCC1	GPR151 activ 7.5 | GPR151 confirm inactive | GPR119 counter inactive
CCOc1ccc(C(=S)N2CCCCC2)cc1	GPR151 activ 6.2 | GPR151 confirm inactive | GPR119 counter inactive
COc1cc(C2C(C#N)=C(N)OC3=C2C(=O)CC(C)(C)C3)ccc1OC(C)=O (stereo unspecified)	GPR151 activ 5.3 | GPR151 confirm inactive | GPR119 counter inactive
CC(=O)NNc1cccc(Cl)c1	GPR151 activ 6.1 | GPR151 confirm inactive | GPR119 counter inactive
CC(C)C(=O)NCCNc1ccc(Nc2ccncc2)nn1	none
Cc1nn(Cc2ccccc2Cl)c(Cl)c1/C=C/C(=O)OCC#N	GPR151 activ 10 | GPR151 confirm inactive | GPR119 counter inactive
CCOC(=O)C1=C(C)NC(SCC(=O)Nc2cc(C)on2)=C(C#N)C1c1cccs1 (stereo unspecified)	GPR151 activ 5.8 | GPR151 confirm inactive | GPR119 counter inactive
COc1ccc(N=c2scc(-c3ccccc3)n2CCO)cc1	none
COc1cc(Nc2nc(NCCN3CCOCC3)nc3c2ncn3-c2ccsc2)cc(OC)c1OC	none
COc1cc(NC(=O)c2cccc(-n3cc(NC(=O)N[C@@H](C)c4ccccc4)cn3)c2)ccc1N1CCOCC1	GPR151 activ 5.7 | GPR151 confirm inactive | GPR119 counter inactive
CCOC(=O)N1CCN(Cc2cccc(C)c2)CC1	none
O=C(NCc1ccccc1Br)c1ccco1	GPR151 activ 6.1 | GPR151 confirm inactive | GPR119 counter inactive
CCCNc1ccnc2c(-c3cccc(C(C)=O)c3)cnn12	none
Cc1cc(C)c2[nH]c(=O)c(CN(CCCO)Cc3nnnn3CCc3ccccc3)cc2c1	GPR151 activ 6.0 | GPR151 confirm inactive | GPR119 counter inactive
O=C(CC(=O)N/N=C/c1ccc([N+](=O)[O-])cc1)N/N=C/c1ccc([N+](=O)[O-])cc1	none
CCc1cc(C(=O)Cc2ccc(OC)cc2)c(O)cc1O	none
COc1ccc(NC(=O)COc2cc(Cl)ccc2Cl)cc1	none
Cc1ccc(OCCN)c(Br)c1	none
O=S(=O)(c1ccc(S(=O)(=O)n2cnc3ccccc32)cc1)N1CCCC1	GPR151 activ 6.0 | GPR151 confirm inactive | GPR119 counter inactive
CC(=O)N1CCc2cc(Br)cc(S(=O)(=O)Nc3noc4ccccc34)c21	GPR151 activ 19 | GPR151 confirm inactive | GPR119 counter inactive
O=C(Cc1c(F)cccc1Cl)Nc1cc(C(=O)Nc2ccc(F)c(F)c2)ccc1N1CC2CC(C1)c1cccc(=O)n1C2 (stereo unspecified)	none
COc1ccc(Nc2cc(-c3cncc(-c4cccs4)c3)nc(C)n2)cc1	GPR151 activ 6.0 | GPR151 confirm inactive | GPR119 counter inactive
O=C(Nc1ccc(Cl)c(Cl)c1)N1CCN(C(=O)c2ccco2)CC1	none
Cc1cc2ncn(S(=O)(=O)c3ccc(S(N)(=O)=O)cc3)c2cc1C	none
COc1ccccc1C(NC(=O)c1nccc2ccccc12)c1nccn1C (stereo unspecified)	GPR151 activ 6.4 | GPR151 confirm inactive | GPR119 counter inactive
Cc1ccc(C)c(NC(=O)CN(C)S(=O)(=O)c2ccc(Br)cc2)c1	none
O=C(/C=N/OCc1ccccc1)Nc1ccc(F)cc1F	none
CN(C)c1ccc(/C=C(/C#N)c2ccc(C#N)cc2)cc1	none
COC(=O)c1c(NC(=O)C2CC2)sc2c1CCN(C(C)=O)C2	none
O=C(NCCN1CCOCC1)c1cncc(-c2cccs2)c1	GPR151 activ 7.3 | GPR151 confirm inactive | GPR119 counter inactive
CCCCC[C@H](O)/C=C/C1=C(C/C=C\CCCC(=O)O)C(=O)CC1	GPR151 activ 9.3 (no result: TEAD-YAP inh, FBW7 act) | GPR151 confirm inactive | GPR119 counter inactive
CSc1nc2sccn2c(=O)c1C(=O)NC(C)(C)CO	none
CCOc1ccc(C2C(C#N)=C(N)OC3=C2C(=O)CC(C)(C)C3)cc1 (stereo unspecified)	GPR151 activ 8.0 | GPR151 confirm inactive | GPR119 counter inactive
CCN1CCN(C(=O)/C(C#N)=C/c2cc(C)n(C3CCCC3)c2C)CC1	none
c1ccc(Cc2nc3ccc(Nc4nccc(-c5cncc(N6CCOCC6)c5)n4)cc3o2)cc1	none
COc1cc(/C=N/N2C(=O)c3ccccc3C2=O)cc(OC)c1O	none
COC(=O)CSC1=C(C#N)C(c2ccccc2)C(C(=O)Nc2ccccc2)=C(C)N1 (stereo unspecified)	GPR151 activ 5.7 | GPR151 confirm inactive | GPR119 counter inactive
CCCCCC(=O)/C=C/[C@@H]1[C@@H](C/C=C\CCCC(=O)O)[C@@H](O)C[C@H]1O	GPR151 activ 5.5 (no result: TEAD-YAP inh, FBW7 act) | GPR151 confirm inactive | GPR119 counter inactive
COc1ccc2c(-c3csc(N)n3)c[nH]c2c1	GPR151 activ 8.4 | GPR151 confirm inactive | GPR119 counter inactive
COc1ccc(/C=C2\NC(=S)NC2=O)cc1C	none
C=CCOC(=O)C1=C(C)NC(SCC(=O)Nc2cc(C)ccc2C)=C(C#N)C1c1ccccc1OC (stereo unspecified)	none
CC(C)=C1C2C=CC1C1C(=O)N(c3ccccc3C#N)C(=O)C21 (stereo unspecified)	none
COc1ccc(Cl)cc1NC(=O)c1cnn2c1NC(c1ccc(OC)c(OC)c1)CC2C(F)(F)F (stereo unspecified)	GPR151 activ 8.6 | GPR151 confirm inactive | GPR119 counter inactive
Cc1ccc2onc(CNC(=O)N3CCCCC3)c2c1	GPR151 activ 7.0 | GPR151 confirm inactive | GPR119 counter inactive
O=C(NCc1ccccc1)c1ccc2cnc(Nc3ccc(-n4cnc(N5CCOCC5)n4)cc3)nc2c1	none
N#Cc1ccc(CSc2nnc(-c3cccc(S(=O)(=O)N4CCCCC4)c3)o2)cc1	GPR151 activ 8.7 | GPR151 confirm inactive | GPR119 counter inactive
COc1ccc(CNC(N)=S)cc1	none
Cc1ccc(C(=O)N/C(=C\c2ccc(F)cc2)C(=O)Nc2c(C)n(C)n(-c3ccccc3)c2=O)cc1	none
